The results in this text go back to PubChem BioAssay (NCI).

Test systems include HCT-15 colon; HT29 colon; SNB-75 CNS; SNB-19 CNS; U251 CNS; PC-3 prostate; SK-MEL-5 melanoma; UACC-62 melanoma; LOX IMVI melanoma; SK-MEL-28 melanoma; SK-MEL-2 melanoma; EKVX NSCLC; SN12C renal; UO-31 renal; TK-10 renal; ACHN renal; CAKI-1 renal; A498 renal; CCRF-CEM leukemia; MOLT-4 leukemia.
Assay in all cases: NCI-60 one-dose screen, 48 h (100 = growth as untreated, 0 = no growth, -100 = all killed)
What all share (conditions): 10 µM unless noted

The panel holds about 83,000 compounds, 20% with a hit somewhere; the sample as a whole holds those more often.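 A percent growth of 40 corresponds to 60% growth inhibition; 0 means no net growth; -100 means all cells died. Active threshold: below 10.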 Unmarked numbers belong to inactive results. Activity calls are given as the source filed them.

Turning to `O=C(Nc1ccccc1OC(=O)c1ccccc1)c1ccccc1`, the growth in the experiment on HCT-15 colon is 88.5%; in the experiment with HT29 colon, 51.9%; with SNB-75 CNS it was 101%; in the experiment on SNB-19 CNS, 87.4%; in the experiment with U251 CNS it was 47%; in the experiment with PC-3 prostate, 88.5%. Also, the growth in the experiment with SK-MEL-5 melanoma is 97.4%; in the experiment on UACC-62 melanoma, 82.6%; with LOX IMVI melanoma, 60.1%; with SK-MEL-28 melanoma, 118%; with SK-MEL-2 melanoma it was 83.1%; in the experiment with EKVX NSCLC, 110%. Further, the growth with SN12C renal is 69.6%; in the experiment on UO-31 renal, 77.4%; in the experiment with TK-10 renal, 101%; in the experiment on ACHN renal it was 98.9%; in the experiment on CAKI-1 renal, 91.5%; in the experiment on A498 renal, 81.4%. The growth was 27.1% with CCRF-CEM leukemia and 26.2% in the experiment with MOLT-4 leukemia.
For the compound `O=c1c2ccccc2c2nccn2c2cc(Cl)ccc12`, the growth in the experiment with HCT-15 colon was 129%; in the experiment on HT29 colon, 83.8%; with SNB-75 CNS it was 73.3%; with SNB-19 CNS it was 119%; in the experiment on U251 CNS, 105%; in the experiment with PC-3 prostate it was 72.5%. Besides, the growth was 72.6% with SK-MEL-5 melanoma; 129% in the experiment on UACC-62 melanoma; 95.4% with LOX IMVI melanoma; 96.8% with SK-MEL-28 melanoma; 81.5% in the experiment with SK-MEL-2 melanoma; 83.2% in the experiment on EKVX NSCLC. The growth in the experiment with SN12C renal was 112%; with UO-31 renal, 70.7%; with TK-10 renal, 137%; in the experiment on ACHN renal, 138%; in the experiment with CAKI-1 renal, 75.2%; in the experiment on A498 renal, 77.9%. Also, the figures for the growth in the experiment with CCRF-CEM leukemia and in the experiment with MOLT-4 leukemia were 34% and -54.9% (active), respectively.
On to `COc1cc(NC(=O)NCc2ccco2)ccc1-c1ccc(NC(=O)NCc2ccco2)cc1OC`, for which the growth in the experiment with HCT-15 colon was 48.7%; in the experiment on HT29 colon, 33.7%; in the experiment with SNB-75 CNS, 65.3%; with SNB-19 CNS, 72.9%; with U251 CNS, 12.4%; in the experiment on PC-3 prostate, 33.6%. Moreover, the growth with SK-MEL-5 melanoma is 30.6%; in the experiment on UACC-62 melanoma, 45.3%; with LOX IMVI melanoma it was 45.4%; in the experiment on SK-MEL-28 melanoma it was 79.8%; in the experiment with SK-MEL-2 melanoma it was 76.3%; with EKVX NSCLC it was 73%. Further, the growth is 69.4% in the experiment on SN12C renal; 73.4% in the experiment with UO-31 renal; 37.7% in the experiment on TK-10 renal; 60.2% in the experiment with ACHN renal; 105% with CAKI-1 renal; 65.8% in the experiment with A498 renal. The growth in the experiment with CCRF-CEM leukemia was 61.3%; in the experiment on MOLT-4 leukemia, 62.5%.
As to `Cc1ccc(-c2cc(-c3ccccc3)n(-c3ccccc3)n2)cc1`, the growth in the experiment with HCT-15 colon is 106%; in the experiment on HT29 colon it was 96.7%; in the experiment on SNB-75 CNS it was 99.4%; in the experiment with SNB-19 CNS, 95.4%; in the experiment on U251 CNS, 97.7%; in the experiment with PC-3 prostate, 99.6%. Besides, the growth in the experiment on SK-MEL-5 melanoma is 106%; in the experiment on UACC-62 melanoma it was 88.2%; with LOX IMVI melanoma, 99%; in the experiment on SK-MEL-28 melanoma, 98.2%; in the experiment with SK-MEL-2 melanoma it was 74.6%; in the experiment with EKVX NSCLC, 98.6%. The growth in the experiment on SN12C renal is 107%; in the experiment with UO-31 renal, 79.1%; in the experiment on TK-10 renal, 99.4%; in the experiment with ACHN renal it was 95.3%; in the experiment on CAKI-1 renal it was 94.5%; in the experiment with A498 renal, 92.1%. The growth is 84.9% in the experiment on CCRF-CEM leukemia and 81.5% with MOLT-4 leukemia.
As for `CCSc1ncc(Br)c(Sc2nc(N)nc3nc[nH]c23)n1`, the growth was 68.5% in the experiment with HCT-15 colon; 62.3% in the experiment with HT29 colon; 60.2% in the experiment on SNB-75 CNS; 121% in the experiment with SNB-19 CNS; 89.5% in the experiment with U251 CNS; 80.1% with PC-3 prostate. The growth in the experiment on SK-MEL-5 melanoma was 74.6%; in the experiment on UACC-62 melanoma, 19.3%; in the experiment with LOX IMVI melanoma it was 19.5%; in the experiment with SK-MEL-28 melanoma, 152%; in the experiment on SK-MEL-2 melanoma, 73.1%; with EKVX NSCLC, 36.7%. Moreover, the growth is 80.9% with SN12C renal; 70% in the experiment with UO-31 renal; 72.7% with TK-10 renal; 77.6% in the experiment with ACHN renal; 57.7% in the experiment with CAKI-1 renal; 95.9% in the experiment with A498 renal. Further, the growth is 12.5% with CCRF-CEM leukemia and 3.06% (active) with MOLT-4 leukemia.
In the case of `COC(=O)c1cc2c(/C=C3/NC(=S)NC3=O)coc2n1C`, the growth is 90.3% in the experiment on HCT-15 colon; 116% in the experiment on HT29 colon; 79.4% in the experiment on SNB-75 CNS; 101% in the experiment with SNB-19 CNS; 70.7% in the experiment with U251 CNS; 66.7% in the experiment on PC-3 prostate. The growth was 96.5% in the experiment with SK-MEL-5 melanoma; 86.6% in the experiment on UACC-62 melanoma; 98.2% in the experiment with LOX IMVI melanoma; 97% in the experiment with SK-MEL-28 melanoma; 107% with SK-MEL-2 melanoma; 93.4% with EKVX NSCLC. The growth with SN12C renal was 118%; in the experiment on UO-31 renal, 50%; with TK-10 renal, 89.9%; with ACHN renal it was 95.2%; with CAKI-1 renal it was 74.4%; in the experiment on A498 renal, 99.6%. In addition, the growth in the experiment with CCRF-CEM leukemia was 85.2%; in the experiment with MOLT-4 leukemia, 99.9%.
In the case of `Cc1cc(=O)[nH]c(/C(=N/Nc2ccccc2)C(=O)c2ccc(Cl)cc2)n1`, the growth in the experiment on HCT-15 colon is 112%; in the experiment with HT29 colon it was 105%; in the experiment on SNB-75 CNS, 128%; in the experiment on SNB-19 CNS, 95.5%; with U251 CNS it was 107%; with PC-3 prostate it was 92.6%. Further, the growth with SK-MEL-5 melanoma was 92.4%; in the experiment on UACC-62 melanoma it was 92%; with LOX IMVI melanoma, 98.9%; with SK-MEL-28 melanoma, 110%; in the experiment on SK-MEL-2 melanoma it was 102%; in the experiment on EKVX NSCLC, 103%. The growth with SN12C renal was 93.2%; in the experiment on UO-31 renal it was 116%; with TK-10 renal, 65.5%; in the experiment with ACHN renal, 111%; with CAKI-1 renal it was 104%; with A498 renal it was 84%. The growth is 66% in the experiment with CCRF-CEM leukemia and 39.8% with MOLT-4 leukemia.
